Records with an inconclusive call do not appear. Activity calls are given as the source filed them. The call rests on the fitted dose curve. Square brackets hold non-standard residues; d marks the D form. Peptide text beside a SMILES is read from it. * marks the point of attachment. Benzoyl(4-tBu) = CC(C)(C)c1ccc(C(=O)*)cc1; Lys(Et2) = CCN(CC)CCCC[C@H](N)C(=O)O
Potency means the concentration at half of the fitted maximal effect.

This assay can be described thus: Primary qHTS to identify inhibitors of SARS-CoV-2 cell entry (AID 1645846). Further: nearly all actives have a fitted effect of over 45% in size. The settings on record: SARS-CoV-2 pseudovirus cell entry assay, luminescence; activity change, negative = inhibition: at 57.1 µM (top of the series) unless noted. In short, it runs like this:
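Inhibition of spike-mediated entry was scored in human ACE2-transfected Expi293F cells. Particles were MLV-pseudotyped with Wuhan-Hu-1 S carrying a 19-aa C-terminal deletion; signal was luciferase after two days, scaled between spike PP and fusion-protein-free PP.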
(In qHTS, concentration-response curves come from the screen itself.)
In the case of `O=C(NCC(=O)N1CCCC1)Nc1ccc2cnccc2c1`, the activity change, negative = inhibition was -15.6%.
Same read-out and setting: for `CC(C)C(=O)OCC(=O)[C@@]12O[C@H](C3CCCCC3)O[C@@H]1C[C@H]1[C@@H]3CCC4=CC(=O)C=C[C@]4(C)[C@H]3[C@@H](O)C[C@@]12C` the value was -13.1%.
As for `COc1c(C)cc(NC(=O)c2nn(Cc3ccc(F)cc3)c3c2CN(C(=O)c2ccc[nH]2)C[C@]3(C)C(N)=O)cc1C`, the Potency entry was “inactive”.
On to `Cc1cc(C)c2c(c1)[C@@H](N(Cc1cc(C(F)(F)F)cc(C(F)(F)F)c1)c1nnn(C)n1)CCCN2CC1CCC(C(=O)O)CC1` (some centres undefined), for which the activity change, negative = inhibition was -28%.
The same measure, in the same setting: as for `c1ccc(CNCc2ccc(CN3CCCNCCNCCCNCC3)cc2)nc1`, the figure is -7.13%.
Turning to `O=C(O)C1=CO[C@@H](O[C@@H]2O[C@H](CO)[C@@H](O)[C@H](O)[C@H]2O)[C@@H]2C(CO)=CC[C@H]12`, the Potency entry is “inactive”.
Consider `COC1CCC(N2C(=O)CNc3ncc(-c4ccc(C(C)(C)O)nc4)nc32)CC1` (centres undefined), for which the Potency was 15.8 µM (active).
Same read-out and setting: for `Cc1cc(C)cc(NC(=O)Cc2ccc(OC(C)(C)C(=O)O)cc2)c1` the value was “inactive”.
In the case of `O=C(NC[C@H](O)CN1CCc2ccccc2C1)c1cc(NC2COC2)ncn1`, the activity change, negative = inhibition was -13.5%.
For `Nc1nccn2c(C3CCC(C(=O)O)CC3)nc(-c3cc4cccc(Cl)c4[nH]3)c12` (centres undefined), the activity change, negative = inhibition is -18%.
The same measure, in the same setting: as for `CC(C)Cc1ccc([C@@H](C)C(=O)NS(C)(=O)=O)cc1`, the figure is 3.55%.
Take `Cc1cn(CCN2CCN(c3ccccc3-c3cc(C#N)cc(C(=O)NCCCN4CCCC4)c3)CC2)c2ccccc12`: the Potency was 17.8 µM (active).
Consider `COc1ccc(-c2oc3ncnc(N)c3c2-c2ccc(NC(=O)Nc3cc(C(F)(F)F)ccc3F)cc2)cc1`, for which the activity change, negative = inhibition turned out to be 0.997%.
In the case of `COc1ccc(-c2cc(C(O)C3CCCCN3)c3ccccc3n2)cc1` (centres undefined), the Potency is 12.6 µM (active).
The same measure, in the same setting: for `C=CCNC1=C2C[C@@H](C)C[C@H](OC)[C@H](O)[C@@H](C)/C=C(\C)[C@H](OC(N)=O)[C@@H](OC)/C=C\C=C(/C)C(=O)NC(=CC1=O)C2=O` the value was 14.1 µM (active).
The same measure, in the same setting: for `CCN(CC)CCCC[C@H](NC(=O)[C@H](CC(C)C)NC(=O)[C@H](C)NC(=O)[C@H](Cc1ccccc1)NC(=O)c1ccc(C(C)(C)C)cc1)C(=O)N[C@@H](CO)C(=O)OC` ({Benzoyl(4-tBu)}-FAL[Lys(Et2)]S-OMe) the value was “inactive”; for `CC(C)(CO)n1cc(C(=O)c2cncc(NC(=O)Cc3ccc(Cl)cn3)c2)c2cnc(N)nc21`, “inactive”.
As for `Cc1c[nH]c(/C=C2\C(=O)Nc3ccccc32)c1CCC(=O)O`, the activity change, negative = inhibition is -20.8%.
As for `Cc1nc(NC(=O)N2CCC[C@H]2C(N)=O)sc1-c1ccnc(C(C)(C)C(F)(F)F)c1`, the activity change, negative = inhibition is -35.1%.
On the same count and under the same terms, for `O=c1oc2c(C3OCCCO3)c(O)ccc2c2c1CNCC2` the value was 1.62%.
Consider `COc1cc2nccc(Oc3ccc(NC(=O)c4cn(C(C)C)c(=O)n(-c5ccc(F)cc5)c4=O)cc3F)c2cc1OC`, for which the Potency result is “inactive”.
On to `CCC(=O)N1CCOc2c(cc(-c3cc(OC)cc(OC)c3)cc2C(=O)N[C@H]2CCCN(C)C2)C1`, for which the activity change, negative = inhibition is -26.1%.
Regarding `CNC(=O)[C@H]1O[C@@H](n2cnc3c(NCc4cccc(I)c4)nc(Cl)nc32)[C@H](O)[C@@H]1O`, the Potency entry is “inactive”.
As to `CN[C@@H](C)C(=O)N[C@H](C(=O)N1CCC[C@H]1c1nc(C(=O)c2ccc(F)cc2)cs1)C1CCCCC1`, the activity change, negative = inhibition was -6.26%.
With `COc1ccccc1C(=O)Nc1cc2c(cc1N1CCCC1)n(C)c(=O)n2C`, the activity change, negative = inhibition is -27%.
With `COC(=O)N1CC2(CC2)C[C@H](C(=O)NO)[C@H]1C(=O)N1CCN(c2ccccc2)CC1`, the activity change, negative = inhibition was -12.3%.
In the case of `CC1CCC(n2c3cnccc3c3cnc(Nc4ccc5c(n4)CCN(C(=O)CO)C5)nc32)CC1` (centres undefined), the outcome was “inactive [at 11.3 µM]”.
As to `COc1cc(-c2cn(C)c(=O)c3cnccc23)c(OC)cc1CN(C)C`, the activity change, negative = inhibition is -18.5%.
As to `CC1(N)CCN(c2cccnc2NC(=O)c2nc(-c3ncccc3C(F)(F)F)cnc2N)CC1`, the Potency was 14.1 µM (active).

(Values after PubChem BioAssay (NCATS).)
